Epigenetic reg: regulators of epigenetic silencing causing reporter derepression in mouse cells; murine LDR cells, GFP reporter derepression, 30 h; Potency, µM (titrated, usually from 53.9 µM), inactives show at the top dose GFP activation, usual class: activators; 280,000 tested, 0.2% active; note: % of control where 0% means no effect; nearly all actives have a fitted effect of over 60% in size
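Murine LDR cells carrying a silenced, genomically integrated CMV-driven GFP reporter were exposed to compound for 30 hours at 37 C. After PBS washes, GFP-positive cells (20–120 um objects) were counted by laser-scanning microplate cytometry.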
IMPase Li inh: cell-permeable IMPase inhibitors with lithium potentiation. CHO-M1 cells, IP1 TR-FRET (IP-One), carbachol + lithium. Potency, µM (top dose mostly 59.4 µM), for inactives: top-dose activity, negative = IMPase inhibition, usual class: inhibitors. 210,000 tested, 0.35% active. AID 1457;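 note: IP1 builds up when IMPase is blocked and the TR-FRET signal falls; plate controls were basal vehicle for no effect and high inhibitor control for full effect; nearly all actives have a fitted effect of over 50% in size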
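IP1 accumulation measured by competitive TR-FRET in lysed CHO-M1 cells after 30 min compound exposure at 37C, with a small lithium addition to potentiate weak responses. Hill-equation AC50 from ratio and donor-channel data.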
NPSR antag: blocks cAMP signaling of the human neuropeptide S receptor; Q6W5P4; Potency, µM (series often up to 38.3 µM), inactives show top-dose activity change, negative = inhibition, actives largely listed as inhibitors; AID 1461; 220,000 tested, 1% active; CHO-NPSR cells, cAMP TR-FRET, antagonist mode; note: % is set by controls: 0 for no effect and ±100 for the full control effect; nearly all actives have a fitted effect of over 50% in size
GCN5L2 inh: GCN5L2 (KAT2A) acetyltransferase inhibition. Q92830. GCN5L2 HAT assay, ThioGlo1 CoA-SH fluorescence. Potency, µM (highest dose often 58.9 µM), without a hit: top-dose activity change, negative = inhibition, usual class: inhibitors. 390,000 tested, 0.21% active; note: % is set by controls: 0 for no effect and ±100 for the full control effect
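qHTS, 1536-well. 20nM enzyme, pH 7.5 HEPES/EDTA/Tween-20 buffer; 15 min compound preinc., RT. Start: 75uM H3(1-25), 70uM AcCoA, 50uM ThioGlo1. Read Ex340/Em540 at t=0 (autofluorescence flag) and t=20 min.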
KDM4E inh: blocks human JMJD2E demethylase activity; Potency, µM (titrated, usually from 57.1 µM), for the others: at the top dose activity change, negative = inhibition, hits mostly inhibitors; AID 2147; JMJD2E catalytic domain, FDH-coupled NADH fluorescence (FDH is formaldehyde dehydrogenase); 230,000 tested, 1.6% active; B2RXH2; active = well fitted inhibition curve with a large enough effect, not every such curve was filed as active; inconclusive = small, poorly fitted or top-dose-only effect, or another doubt; inactive = no such curve, though single readings can be large or run the other way;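 note: 0% = wells with enzyme and -100% = buffer wells without enzyme; nearly all actives have a fitted effect of over 50% in size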
Target sequence (B2RXH2 1-337 limits assumed): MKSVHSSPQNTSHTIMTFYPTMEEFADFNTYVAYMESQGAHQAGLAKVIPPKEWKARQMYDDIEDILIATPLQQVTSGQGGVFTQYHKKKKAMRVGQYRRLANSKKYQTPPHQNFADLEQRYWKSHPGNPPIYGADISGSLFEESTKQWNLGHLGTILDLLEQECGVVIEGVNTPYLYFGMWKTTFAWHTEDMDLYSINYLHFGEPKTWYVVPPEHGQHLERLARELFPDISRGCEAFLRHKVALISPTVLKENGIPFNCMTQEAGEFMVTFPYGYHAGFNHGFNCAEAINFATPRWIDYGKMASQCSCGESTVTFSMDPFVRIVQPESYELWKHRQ
Sfp PPTase inh: Sfp phosphopantetheinyl transferase inhibition; Q9F4F7; Biochemical Sfp PPTase activity, qHTS; Potency, µM, inactives show largest response in the series, negative = inhibition, actives largely listed as inhibitors; 310,000 tested, 3.5% active; AID 1490;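 note: the enzyme is Sfp with the accession as filed and its product quenches rhodamine fluorescence; 0% = enzyme reaction without inhibitor and -100% = no enzyme wells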
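Reaction rates are the 30-min fluorescence difference (ex 525, em 598 nm) in wells containing 15 nM Sfp, 5 uM rhodamine-CoA and 12.5 uM BHQ-2-YbbR at pH 7.6 with 10 mM MgCl2.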
* hit, by the source's call; ? = inconclusive; · = not tested or not shown; [ ] = another dose, or the depositor's remark. A selection: hits, their analogues and other compounds. The true share with any hit is near 3.6%. Unless noted, calls come from the whole dose curve; as a rule, active = well fitted curve in the direction sought with a large enough effect; inconclusive = small, poorly fitted or top-dose-only effect, or another doubt; inactive = no such curve, though single readings can be large; an effect the other way counts as inactive or inconclusive. Potency is the fitted concentration of half-maximal effect.

SMILES | Epigenetic reg | IMPase Li inh | NPSR antag | GCN5L2 inh | KDM4E inh | Sfp PPTase inh
COc1cc(C(=O)OCCN2CCOCC2)ccc1O | -1% | -3%[38.3 µM] | -8%[46.1 µM] | 0% | -4% | 10%
N#CC(C#N)=Cc1ccc(OC(=O)c2ccccn2)cc1 | -1% | 0% | -9% | -4% | 18µM* | 45µM*
CCCCC(=O)Nc1sc2c(c1-c1nc3ccccc3s1)CCN(C(C)=O)C2 | ? | 39%[38.3 µM] | ? | -17% | ? | ?
Cc1ccc(S(=O)(=O)N2CCOCC2)cc1NC(=O)CSc1nc(N)cc(=O)[nH]1 | 0% | · | -11% | 0% | -3% | 71µM*
COc1cc(/C=C2\SC(=S)NC2=O)ccc1OS(=O)(=O)c1ccccc1 | 1% | 28% | -37% | ? | -11% | 50µM*
COC(=O)[C@@]1(Cc2ccc(OC)cc2)[C@@H]2[C@@H](CC(=O)[C@H]2CC(=O)C(=O)N(C)C)CN1C(=O)c1ccccc1 | -3% | 1% | 1% | 2% | -13% | -1%
O=C(Cn1cc(SCc2ccc(F)cc2)c2ccccc21)N1CCCC1 | 11% | · | · | -14% | · | ·
CCn1c(=O)c([N+](=O)[O-])c(NCC(O)c2ccccc2)c2ccccc21 (centres undefined) | -2% | 0% | 2% | 0% | -6% | 8%
O=S(=O)(Nc1cc(Sc2cccc3cccnc23)c(O)c2ccccc12)c1ccccc1 | 7% | 12% | -6% | -23% | 28µM* | 10µM*
O=C(Nc1c(F)cc(F)cc1Br)c1ccco1 | 1% | -7% | -13%[46.1 µM] | -9% | 9% | 50µM*
Cc1ccccc1OCC(=O)NN1CCN(C)CC1 | 0% | -4% | 22% | -3% | -2% | 2%
CCC(CC)NCc1ccc2c(c1)c1ccccc1n2CC | 3% | 13% | 33% | 0% | 1% | 50µM*
CCC(=O)N1CCc2cc(-c3csc(NC(=O)c4ccco4)n3)ccc21 | · | · | · | -3% | · | 2%
COC(=O)[C@@]1(Cc2ccc(F)cc2)[C@H]2c3cc(C(=O)N4CCCC4)n(Cc4ccc(C)c(F)c4F)c3C[C@H]2CN1C(=O)c1ccccc1 | 1% | 11% | · | · | -6% | -10%
Fc1ccc(C[n+]2csc3ccccc32)cc1 | 4% | -4%[38.3 µM] | -18%[46.1 µM] | -10% | ? | 45µM*
CN(C)c1ccc(C(=S)N2CCCCCC2)cc1 | -1% | 30%[38.3 µM] | -15%[46.1 µM] | -4% | -6% | 45µM*
COc1cc2c(cc1NC(=O)CCCN1C(=O)CCC1=O)oc1ccccc12 | -1% | 11%[38.3 µM] | -4%[46.1 µM] | ? | 0% | -5%
O=c1c2c3c(sc2nnn1Cc1ccc(Br)cc1)CCCC3 | -1% | · | · | 0% | · | ·
O=[N+]([O-])c1ccccc1NC(=S)N/N=C/c1ccc(O)c(O)c1 | 0% | 22% | -4% | -5% | 25µM* | -6%
CCn1c(=O)c([N+](=O)[O-])c(NCCN(C)C)c2ccccc21 | -2% | -3% | -5% | 4% | -1% | 3.5µM*
O=C(/C=C/c1cccc(Cl)c1)NCCc1ccccc1 | 1% | 4% | -5%[46.1 µM] | 33% | -2% | 20µM*
O=C1Nc2ccccc2/C1=C/c1cccnc1 | -1% | -2% | 2% | -4% | -7% | 4%
CN(C)CCCN(C(=O)c1sc2ccccc2c1Cl)c1nc2c(F)cccc2s1 | 1% | ? | 27%[46.1 µM] | -18% | 1% | 50µM*
O=C(NC(=S)N1CCCC1)c1ccccc1Cl | · | · | · | -9% | · | 14%
O=C(O)c1ccccc1Oc1ccc(Oc2ccccc2)cc1 | · | · | · | -1% | · | 5%
CCN(CC)S(=O)(=O)c1ccc2c(c1)N(CC(=O)N1CCN(c3ccc(OC)cc3)CC1)C(=O)CO2 | -1% | · | · | -5% | · | ·
Cc1ccc(C(=O)NNC(=O)CSc2nc(N)cc(N)n2)cc1 | 2% | 0% | 15% | -1% | 1% | 32µM*
CCOC(=O)c1cc(C(=O)OCC)cc(-n2c(C)cc(C(=O)CN3CCOCC3)c2C)c1 | -2% | -7%[38.3 µM] | -16%[46.1 µM] | -1% | 13µM* | -7%

Screening results as filed in PubChem.
